# Assay results: PubChem BioAssay (NCATS)
# Records with an inconclusive call do not appear. A call without a number means that no potency is given here. Activity calls are given as the source filed them. Unless noted, the call rests on the fitted dose curve; in most records, active means well fitted curve in the direction sought with a large enough effect; inconclusive means small, poorly fitted or top-dose-only effect, or another doubt; inactive means no such curve, though single readings can be large; an effect the other way counts as inactive or inconclusive.
# Experiments:
# [1] = target: Nuclear receptor subfamily 1 group I member 3 (Homo sapiens) (UniProt Q14994); assay: Primary qHTS for antagonist of constitutive androstane receptor (CAR) against the NCATS DSHEA and TCM libraries (AID 1794836); further: potency means the concentration at half of the fitted maximal effect;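 on activity change, negative = inhibition: HepG2 cells stably expressing hCAR with CYP2B6 luciferase reporter stimulated by CITCO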
# Chain of Nuclear receptor subfamily 1 group I member 3 (Homo sapiens) (Q14994 whole entry, looked up): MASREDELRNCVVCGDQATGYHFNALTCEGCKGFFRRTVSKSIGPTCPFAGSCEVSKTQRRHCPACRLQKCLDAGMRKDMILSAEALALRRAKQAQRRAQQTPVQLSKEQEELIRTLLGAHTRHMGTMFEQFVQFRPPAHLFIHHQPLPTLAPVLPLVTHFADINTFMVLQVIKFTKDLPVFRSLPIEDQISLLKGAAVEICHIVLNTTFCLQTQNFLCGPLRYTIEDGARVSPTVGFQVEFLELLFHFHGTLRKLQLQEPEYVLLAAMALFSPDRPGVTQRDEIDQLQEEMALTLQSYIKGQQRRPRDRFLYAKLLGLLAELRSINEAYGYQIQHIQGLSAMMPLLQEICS
# Summary of the method: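 Antagonist mode: CAR reporter luminescence (ONE-Glo) in HepG2-CYP2B6-hCAR cells stimulated with 48 uM CITCO (final) over 24 h at 37 C, compounds titrated; viability read first by CellTiter-Fluor fluorescence.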
# [2] = Viability counterscreen for antagonist of constitutive androstane receptor (CAR) against the NCATS DSHEA and TCM libraries (AID 1794837);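 further: compound exposure lasted 24 h before viability reading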
# Summary of the method: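 Counterscreen performed in a 1536-well qHTS format using HepG2-CYP2B6-hCAR cells; samples titrated in the presence of 48 uM CITCO, with viability measured fluorometrically (405/540 nm) after 24 h.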
# [3] = Viability counterscreen for agonist of constitutive androstane receptor (CAR) against the NCATS DSHEA and TCM libraries (AID 1794838)
# Summary of the method: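 Multiplexed counterscreen: after 24 h compound exposure with 0.75 uM PK11195, HepG2-CYP2B6-hCAR viability was quantified fluorimetrically (CellTiter-Fluor, 405/540 nm) prior to the ONE-Glo luciferase read.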
# [4] = target: Nuclear receptor subfamily 1 group I member 3 (Homo sapiens) (UniProt Q14994); assay: Primary qHTS for agonist of constitutive androstane receptor (CAR) against the NCATS DSHEA and TCM libraries (AID 1794839); conditions: Potency: CAR antagonist co-added at 0.75 µM unless noted;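 further: HepG2 cells expressing human CAR with a CYP2B6 reporter plus PK11195 antagonist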
# Summary of the method: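 Concentration–response screen in HepG2-CYP2B6-hCAR cells under 0.75 µM PK11195; 24 h exposure; luminescent reporter signal with multiplexed fluorescent viability.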
# [5] = HepG2 viability counterscreen (readout 2: ATP content) against the NCATS DSHEA and TCM libraries (AID 1794840)
# Summary of the method: (§1)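 After HepG2 cells attach for ~4 h, substances are added and incubated ~24 h at 37C, 5% CO2. GF-AFC fluorescence then CellTiter-Glo luminescence give protease and ATP readouts.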
# [6] = HepG2 viability counterscreen (readout 1: protease activity) against the NCATS DSHEA and TCM libraries (AID 1794841);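 further: cells exposed to compounds for about 24 h before the protease read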
# Summary of the method: as §1
# [7] = target: Cytochrome P450 2D6 (Homo sapiens) (UniProt P10635); assay: qHTS for inhibitors of CYP2D6 against the NCATS DSHEA and TCM libraries (AID 1919972)
# Chain of Cytochrome P450 2D6 (Homo sapiens) (P10635 whole entry, looked up): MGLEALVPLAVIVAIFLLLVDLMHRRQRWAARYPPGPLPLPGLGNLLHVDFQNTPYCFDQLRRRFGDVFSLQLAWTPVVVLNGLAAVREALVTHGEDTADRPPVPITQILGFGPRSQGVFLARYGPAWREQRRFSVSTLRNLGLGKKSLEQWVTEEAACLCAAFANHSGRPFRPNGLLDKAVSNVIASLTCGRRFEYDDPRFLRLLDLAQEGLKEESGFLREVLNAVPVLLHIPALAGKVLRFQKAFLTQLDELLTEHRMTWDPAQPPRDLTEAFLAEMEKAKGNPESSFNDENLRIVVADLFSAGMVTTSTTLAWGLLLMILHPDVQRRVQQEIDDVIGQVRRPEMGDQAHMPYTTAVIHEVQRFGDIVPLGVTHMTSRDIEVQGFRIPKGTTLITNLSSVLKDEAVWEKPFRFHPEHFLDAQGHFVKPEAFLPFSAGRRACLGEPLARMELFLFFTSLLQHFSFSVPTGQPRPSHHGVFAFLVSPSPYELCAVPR
# Summary of the method: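 Steps: enzyme plus luciferin substrate dispensed; test substances pinned; 15 min RT; 1x NADPH regenerating solution added, 30–45 min RT protected from light; detection reagent, 30 min RT; luminescence measured. Minus-enzyme wells as background.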
# [8] = KB-3-1 P-gp reporter qHTS against the NCATS DSHEA and TCM libraries (AID 1919975)
# Summary of the method: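 Cell viability qHTS: 500 KB-3-1 cells/well, substances in titration, ~72 h, 37C; luminescent CellTiter-Glo read.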
# [9] = target: Cytochrome P450 1A2 (Homo sapiens) (UniProt P05177); assay: qHTS for inhibitors of CYPIA2 against the NCATS DSHEA and TCM libraries (AID 1919976);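 further: light from luciferin formed by CYP1A2 from a pro-luciferin substrate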
# Chain of Cytochrome P450 1A2 (Homo sapiens) (P05177 whole entry, looked up): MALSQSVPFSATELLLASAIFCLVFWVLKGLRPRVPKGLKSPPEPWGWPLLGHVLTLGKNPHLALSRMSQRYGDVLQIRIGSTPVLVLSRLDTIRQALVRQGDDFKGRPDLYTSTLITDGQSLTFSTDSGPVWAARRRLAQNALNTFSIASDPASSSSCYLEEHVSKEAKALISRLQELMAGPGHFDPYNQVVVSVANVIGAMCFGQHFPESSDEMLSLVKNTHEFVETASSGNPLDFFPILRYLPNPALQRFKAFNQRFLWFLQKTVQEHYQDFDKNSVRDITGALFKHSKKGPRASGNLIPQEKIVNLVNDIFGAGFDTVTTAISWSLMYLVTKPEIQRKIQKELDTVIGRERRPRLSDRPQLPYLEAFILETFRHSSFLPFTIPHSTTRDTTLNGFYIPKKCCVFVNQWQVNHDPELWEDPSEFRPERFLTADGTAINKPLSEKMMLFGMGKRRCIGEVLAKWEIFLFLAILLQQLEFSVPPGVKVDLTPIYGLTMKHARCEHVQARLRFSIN
# Summary of the method: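 Human CYP1A2 with its pro-luciferin substrate in supplier buffer (typically 100 mM KPO4) was pre-incubated with compounds 15 min at RT. Reaction was started with 1x NADPH regeneration solution and run 30-45 min at RT in the dark, then luminescence was read after P450-Glo detection reagent (30 min RT).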
# [10] = KB-8-5-11 P-gp reporter qHTS against the NCATS DSHEA and TCM libraries (AID 1919977)
# Summary of the method: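 Viability of drug-resistant KB-8-5-11 cells is measured by CellTiter-Glo luminescence following roughly 72 h treatment at 37C. Substances were titrated, with bortezomib as intraplate control.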
# [11] = qHTS Counterscreen for compound interference against the NCATS DSHEA and TCM libraries (AID 1919978); conditions: firefly luciferase detection reagent interference, luminescence;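 further: compounds preincubated with 1 µM D-luciferin or buffer before detection reagent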
# Summary of the method: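 Interference check: test samples were incubated with D-luciferin (final 1 uM) or buffer only for 15 min, room temperature, in a qHTS titration up to 39.8 uM, then developed with detection reagent and read by luminescence.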
# [12] = Dual reporter qHTS for agonist of Pregnane X Receptor (hPXR) against the NCATS DSHEA and TCM libraries: Fluorescence readout (AID 1920058)
# Summary of the method: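 hPXR-Luc HepG2 cells (2000/well) in phenol red-free medium with charcoal-stripped FBS attached for 5 h, then were exposed to compounds for about 24 h at 37 °C. Viability was read by CellTiter-Fluor fluorescence (Ex/Em 405/540 nm) after 1 h.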
# [13] = target: Nuclear receptor subfamily 1 group I member 2 (Homo sapiens) (UniProt O75469); assay: Dual reporter qHTS for antagonist of Pregnane X Receptor (hPXR) against the NCATS DSHEA and TCM libraries: Luminescence Readout (AID 1920060)
# Chain of Nuclear receptor subfamily 1 group I member 2 (Homo sapiens) (O75469 whole entry, looked up): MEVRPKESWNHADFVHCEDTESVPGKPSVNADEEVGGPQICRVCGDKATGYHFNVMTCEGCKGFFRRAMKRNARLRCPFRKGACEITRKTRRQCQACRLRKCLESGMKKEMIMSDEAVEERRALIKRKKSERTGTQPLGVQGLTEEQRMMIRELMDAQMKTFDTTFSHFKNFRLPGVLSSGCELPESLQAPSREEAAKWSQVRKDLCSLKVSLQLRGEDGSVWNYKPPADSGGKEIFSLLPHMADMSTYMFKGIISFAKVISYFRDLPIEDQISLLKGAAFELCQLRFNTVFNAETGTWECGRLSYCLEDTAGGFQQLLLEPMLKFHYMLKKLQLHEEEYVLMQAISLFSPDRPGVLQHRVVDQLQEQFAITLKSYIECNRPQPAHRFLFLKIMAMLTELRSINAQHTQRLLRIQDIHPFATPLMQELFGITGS
# Summary of the method: (§2)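 Rifampicin-stimulated (2 uM final) hPXR-luciferase HepG2 cells were treated for 24 h with DSNP/TCM substances. Viability came from CellTiter-Fluor fluorescence, reporter activity from ONE-Glo luminescence.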
# [14] = Dual reporter qHTS for antagonist of Pregnane X Receptor (hPXR) against the NCATS DSHEA and TCM libraries: Fluorescence Readout (AID 1920061)
# Summary of the method: as §2
# [15] = target: Catechol O-methyltransferase (Homo sapiens) (UniProt P21964); assay: Confirmatory Screen for Target Class Profiling of Small Molecule Inhibitors of Methyltransferases (AID 1745852); conditions: MTase-Glo luminescence, SAH detection, recombinant enzyme; measured here: COMT max response; stronger effect = lower value
# Chain of Catechol O-methyltransferase (Homo sapiens) (P21964 whole entry, looked up): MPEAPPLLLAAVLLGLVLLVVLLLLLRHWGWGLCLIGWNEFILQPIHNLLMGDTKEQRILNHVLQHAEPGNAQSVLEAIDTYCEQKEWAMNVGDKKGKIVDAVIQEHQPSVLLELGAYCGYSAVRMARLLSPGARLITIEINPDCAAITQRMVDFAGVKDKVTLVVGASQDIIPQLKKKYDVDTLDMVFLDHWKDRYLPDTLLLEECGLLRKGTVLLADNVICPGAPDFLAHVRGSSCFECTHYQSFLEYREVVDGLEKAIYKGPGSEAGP
# [16] = target: Guanidinoacetate N-methyltransferase (Homo sapiens) (UniProt Q14353); assay: as above; conditions: MTase-Glo luminescence, SAH detection, recombinant enzyme; activity change, negative = inhibition: at 85.7 µM (top of the series) unless noted
# [17] = target: Nicotinamide N-methyltransferase (Homo sapiens) (UniProt P40261); assay: as above; conditions: MTase-Glo luminescence, SAH detection, recombinant enzyme; measured here: NNMT max response; stronger effect = lower value
# Chain of Nicotinamide N-methyltransferase (Homo sapiens) (P40261 whole entry, looked up): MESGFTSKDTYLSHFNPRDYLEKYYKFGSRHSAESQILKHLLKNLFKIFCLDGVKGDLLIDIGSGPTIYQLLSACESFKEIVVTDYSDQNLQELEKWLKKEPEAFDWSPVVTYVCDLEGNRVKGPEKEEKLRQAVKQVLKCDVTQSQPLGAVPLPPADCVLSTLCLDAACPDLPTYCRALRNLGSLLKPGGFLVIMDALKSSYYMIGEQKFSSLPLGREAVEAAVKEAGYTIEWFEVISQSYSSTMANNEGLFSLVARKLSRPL
# [18] = target: Phenylethanolamine N-methyltransferase (Homo sapiens) (UniProt P11086); assay: as above; conditions: MTase-Glo luminescence, SAH detection, recombinant enzyme; measured here: PNMT max response; stronger effect = lower value
# Chain of Phenylethanolamine N-methyltransferase (Homo sapiens) (P11086 whole entry, looked up): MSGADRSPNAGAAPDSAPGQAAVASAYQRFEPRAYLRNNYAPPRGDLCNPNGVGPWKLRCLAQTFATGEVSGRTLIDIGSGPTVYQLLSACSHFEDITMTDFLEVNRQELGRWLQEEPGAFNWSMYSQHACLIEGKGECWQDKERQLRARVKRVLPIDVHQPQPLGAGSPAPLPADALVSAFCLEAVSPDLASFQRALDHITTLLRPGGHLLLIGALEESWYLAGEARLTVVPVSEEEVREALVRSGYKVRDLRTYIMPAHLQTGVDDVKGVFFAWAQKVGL
# [19] = NCATS anti-infectives library activity on HEK293 viability as a counter-qHTS vs the C. elegans viability qHTS (AID 1745854)
# Summary of the method: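 HEK293 cells, 1500 per well, exposed 24 hr at 37C in 5% CO2 to compounds in a 1:5 titration, up to 41.7 uM final. Viability read as CellTiter-Glo luminescence after 10 min at room temperature.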
# [20] = target: Endonuclease 4 (Escherichia coli (strain K12)) (UniProt P0A6C1); assay: Counterscreen for APE1 Inhibitors: qHTS Validation Assay for Inhibitors of Endonuclease IV (AID 1708); further: potency means the concentration at half of the fitted maximal effect
# Summary of the method: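 Enzymatic AP-site incision assay using a double-stranded THF substrate labelled with TAMRA and BHQ-2; released fluorescence signals activity. Enzyme 2 nM, substrate 50 nM, 15 min compound preincubation.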
# [21] = target: Ferritin light chain (Equus caballus) (UniProt P02791); assay: qHTS Validation Assay for Identification of Novel General Anesthetics (AID 2323); further: potency means the concentration at half of the fitted maximal effect
# Chain of Ferritin light chain (Equus caballus) (P02791 2-175 limits assumed): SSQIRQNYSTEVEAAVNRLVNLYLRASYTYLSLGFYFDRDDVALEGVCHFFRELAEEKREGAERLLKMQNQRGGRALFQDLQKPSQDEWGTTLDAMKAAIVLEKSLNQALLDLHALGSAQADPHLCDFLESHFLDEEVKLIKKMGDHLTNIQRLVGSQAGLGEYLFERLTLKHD
# Summary of the method: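 Normalized fluorescence response, scaled between free 1-AMA and 1-AMA/apoferritin complex, fitted to a four-parameter Hill equation for concentration-effect values. Binding mix: 10 uM horse-spleen apoferritin, 50% saturated 1-AMA in PBS; read 380/535 nm after 10 min.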
# [22] = Validation screen for inhibitors of Lassa infection (AID 463096; calls by dose curve)
# [23] = target: M-phase phosphoprotein 8 (Homo sapiens) (UniProt Q99549); assay: qHTS Validation Assay for Inhibitors for MPP8 Chromodomain Interactions with Methylated Histone Tails (AID 488949); further: potency means the concentration at half of the fitted maximal effect; nearly all actives have a fitted effect of over 55% in size
# Chain of M-phase phosphoprotein 8 (Homo sapiens) (Q99549 whole entry, looked up): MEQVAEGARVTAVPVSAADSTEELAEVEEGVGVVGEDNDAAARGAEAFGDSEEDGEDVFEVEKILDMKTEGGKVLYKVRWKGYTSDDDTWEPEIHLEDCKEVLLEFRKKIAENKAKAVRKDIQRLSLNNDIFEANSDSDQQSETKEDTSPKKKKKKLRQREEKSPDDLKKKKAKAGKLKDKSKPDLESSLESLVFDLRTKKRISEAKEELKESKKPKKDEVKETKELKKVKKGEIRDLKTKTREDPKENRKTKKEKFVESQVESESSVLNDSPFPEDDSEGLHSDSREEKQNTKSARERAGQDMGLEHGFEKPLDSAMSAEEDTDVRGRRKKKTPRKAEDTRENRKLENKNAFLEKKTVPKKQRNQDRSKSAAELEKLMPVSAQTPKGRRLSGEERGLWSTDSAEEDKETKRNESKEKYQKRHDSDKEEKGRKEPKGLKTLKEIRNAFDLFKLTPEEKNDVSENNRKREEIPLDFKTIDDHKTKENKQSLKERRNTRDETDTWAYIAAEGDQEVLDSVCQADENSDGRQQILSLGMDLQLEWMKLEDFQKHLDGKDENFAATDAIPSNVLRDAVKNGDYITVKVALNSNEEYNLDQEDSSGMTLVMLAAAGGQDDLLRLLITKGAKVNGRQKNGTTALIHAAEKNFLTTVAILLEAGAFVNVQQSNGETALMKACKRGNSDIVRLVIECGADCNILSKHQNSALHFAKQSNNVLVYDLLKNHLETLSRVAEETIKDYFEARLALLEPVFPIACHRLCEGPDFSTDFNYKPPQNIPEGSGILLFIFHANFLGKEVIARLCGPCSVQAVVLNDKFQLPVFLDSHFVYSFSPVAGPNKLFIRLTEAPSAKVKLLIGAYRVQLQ
# Summary of the method: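 Chemiluminescent proximity assay: histidine-tag capture via nickel acceptor beads, biotin peptide via streptavidin donor beads. Protein and peptide each at 50 nM, pH 7.4, with 30 min incubations at room temperature for complex formation, compound exposure and bead binding.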
smiles,measurement,setting,value
C=C[C@H]1CN2CC[C@@]3(C(=O)Nc4ccccc43)[C@@H]2C[C@@H]1/C(=C\OC)C(=O)OC,Potency,[1],3.98 µM (active)
same,outcome,[2],inactive
same,outcome,[3],inactive
same,Potency,[4],inactive
same,outcome,[5],inactive
same,outcome,[6],inactive
same,Potency,[7],inactive
same,outcome,[8],inactive
same,Potency,[9],inactive
same,Potency,[10],inactive
same,max response,[11],-1.45% (inactive)
same,outcome,[12],inactive
same,outcome,[13],inactive
same,outcome,[14],inactive
Cc1ccc(O)c(O)c1,Potency,[1],inactive
O=C(/C=C/c1ccc(O)c2c1[C@H](C(=O)O)[C@@H](c1ccc(O)c(O)c1)O2)O[C@H](Cc1ccc(O)c(O)c1)C(=O)O,Potency,[1],inactive
same,Potency,[10],inactive
OC[C@H]1O[C@@H](OC[C@H]2O[C@@H](OC/C=C/c3ccccc3)[C@H](O)[C@@H](O)[C@@H]2O)[C@@H](O)[C@@H]1O,Potency,[1],inactive
same,Potency,[10],inactive
O=C(OC[C@H]1O[C@@H](OC(=O)c2cc(O)c(O)c(O)c2)[C@H](OC(=O)c2cc(O)c(O)c(O)c2)[C@@H](OC(=O)c2cc(O)c(O)c(O)c2)[C@@H]1O)c1cc(O)c(O)c(O)c1,Potency,[1],inactive
same,Potency,[10],inactive
C=C[C@H]1CN2CC[C@H]1C[C@@H]2CNC(=O)Nc1ccc(Br)cc1,activity,[15],4.06%
same,"activity change, negative = inhibition",[16],-0.845%
same,activity,[17],-5.4%
same,activity,[18],4.01%
O=C(Nc1ccccc1F)N[C@@H]1N=C(c2ccccc2)c2ccccc2NC1=O,Potency,[19],inactive
N.N.N.N.N.N.N.N.N.N.N.N.N.N.O.O.[Cl-].[Cl-].[Cl-].[Cl-].[Cl-].[Cl-].[Ru].[Ru].[Ru],Potency,[20],28.2 µM (active)
same,Potency,[21],25.1 µM (active)
same,Potency,[22],inactive
same,Potency,[23],10 µM (active)
O=c1ccc2ccc3occc3c2o1,Potency,[19],inactive
